Neddylation inh: inhibitors of human cullin neddylation | inhibition, % at 25 µM | TR-FRET cullin neddylation, biochemical | AID 651699 | 360,000 tested, 0.58% active; in the data active = inhibition above about 36%
dFosB activator: mouse delta FosB homodimer activation; P13346; purified delta FosB, TAMRA-CDK5 oligo fluorescence polarization; percent of positive-control signal above neutral wells; 340,000 tested, 0.99% active; activation, % at 25 µM;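 active = mean activation above about 17%, with every replicate also reaching it, limit read from the data, passing the limit was not always enough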
Target sequence (P13346 whole entry, looked up): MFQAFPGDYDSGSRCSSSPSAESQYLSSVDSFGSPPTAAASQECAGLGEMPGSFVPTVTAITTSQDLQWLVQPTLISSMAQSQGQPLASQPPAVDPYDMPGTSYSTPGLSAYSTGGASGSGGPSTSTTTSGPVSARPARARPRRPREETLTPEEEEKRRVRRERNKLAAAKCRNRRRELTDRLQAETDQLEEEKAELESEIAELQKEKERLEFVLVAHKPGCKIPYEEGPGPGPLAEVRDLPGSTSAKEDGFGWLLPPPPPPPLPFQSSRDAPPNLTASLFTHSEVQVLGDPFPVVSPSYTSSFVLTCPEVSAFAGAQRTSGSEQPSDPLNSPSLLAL
Vif imaging: blocks HIV Vif function; HEK293T cells, Vif self-association by quenched fluorescence, imaging, 24 h; inhibition, % at 7.49 µM; 340,000 tested, 0.35% active; in the data active = inhibition above about 50%, passing the limit was not always enough
GSIS activator: GLuc luminescence reporter in INS-1E cells, primary screen for activators of glucose-dependent secretion of insulin; INS-1E GLuc reporter insulin secretion, 2-3 h; activation, % at 16.6 µM; 370,000 tested, 0.61% active; AID 743287;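 active = lowest replicate activation of at least 40%, so every replicate reaches that level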
A1 inh: inhibitors of the anti-apoptotic protein A1, read as caspase activation. 330,000 tested, 0.066% active. MEF A1-2A-BIM cells, Caspase-Glo 3/7 luminescence, 3 h; percent of clofoctol response, vehicle zero. caspase activation, % (test concentration not listed);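 active = over half of replicate activation scores above 10%, or exactly half above 10 with the replicate mean above 10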
Numbers stand for hits; - = inactive; . = no result given; ! = a repeat was not active. Most compounds without a hit are left out; they make up all but 1.9% or so of the library.

SMILES	Neddylation inh	dFosB activator	Vif imaging	GSIS activator	A1 inh
Cc1ccc(S(=O)(=O)N(C)C[C@H]2OCc3ccccc3-c3ccccc3C(=O)N([C@H](C)CO)C[C@@H]2C)cc1	.	.	.	-	.
COc1ccc(-c2ccc(SCC(=O)c3cccs3)nn2)cc1OC	-	-	-	43	-
C[C@H]1CN([C@@H](C)CO)S(=O)(=O)c2ccc(-c3ccc(F)cc3)cc2O[C@@H]1CN(C)C(=O)C1CC1	.	.	.	-	.
Cc1ccc(-n2nc3c(N4CCC(C(=O)NCCc5ccccc5C)CC4)nnc(C)c3c2C)cc1	-	-	54	.	-
O=C(Nc1ccc(C(F)(F)F)cc1)N1C[C@@H]2N[C@H](C1)C2c1ccc(-c2cccc(F)c2)cc1 (stereo partly specified)	.	.	.	114	.
O=C(c1ccccc1)c1c2c(cc3sc4ccccc4[n+]13)-c1cccc3cccc-2c13	-	22	-	-	-
C[C@H](CO)N1C[C@H](C)[C@@H](CN(C)C(=O)Nc2ccccc2)OCCCC[C@H](C)Oc2ccc(NC(=O)Nc3ccc(C(F)(F)F)cc3)cc2C1=O	.	.	.	-	.
O=C(Nc1cccc([N+](=O)[O-])c1)N1CCCCCC1	-	-	-	63	-
Nc1nc(N)c(N=O)c(Nc2cccc(Cl)c2)n1	-	.	.	41	.
CCOC(=O)c1c(C)nc(C)c(C(=O)OCC)c1-c1ccccc1	-	-	-	-	-
Cc1ccc(-c2cnc3c(c2)C(=O)N([C@@H](C)CO)C[C@@H](C)[C@@H](CN(C)S(C)(=O)=O)O3)cc1	.	.	.	-	.
CN(C)c1ccc2nc3ccc(=[N+](C)C)cc-3sc2c1	-	40	-	-	-
c1cc(SC2CCCCC2)cc(-c2nc3cnccn3c2NC2CCCCC2)c1	.	-	-	-	-
COc1ccc(NC(=O)COC(=O)Cc2c[nH]c3ccccc23)cc1Cl	-	-	55	-	-
COc1ccc(C(=O)NCC(=O)OCC(=O)NC(=O)c2ccc(C(C)(C)C)cc2)cc1OC	-	-	-	-	-
COc1cc(/C=C/C(=O)OCC(=O)Nc2cc(S(=O)(=O)N(C)C)ccc2Cl)ccc1O	.	-	-	-	-
COc1ccc(C2C3CCCCC3(O)CCN2C(=O)c2cccs2)cc1 (stereo unspecified)	-	-	-	48	-
CC(C)NC(=O)Nc1ccc2c(c1)C(=O)N([C@@H](C)CO)C[C@@H](C)[C@@H](CN(C)Cc1ccccc1)OCCCC[C@@H](C)O2	.	.	.	-	.
C[C@@H]1CN([C@H](C)CO)C(=O)Cc2cc(NC(=O)CCCCCC(=O)Nc3ccccc3N)ccc2O[C@@H]1CN(C)S(=O)(=O)c1ccc(Cl)cc1	.	.	.	-	.
Cc1ccc(/C=C/C(=O)NC(=S)Nc2ccccc2C(=O)NC2CCCCC2)cc1	-	-	-	.	-
CCN1[C@H](C(=O)NC2CCC2)[C@@H](CO)[C@@H]2Cn3c(ccc(-c4ccc(OC)cc4)c3=O)[C@@H]21	.	.	.	-	.
Cc1cccc(NC(=O)c2cc(-c3ccc(C)c(C)c3O)n[nH]2)c1	-	33	-	-	-
CO[C@@H]1CN(C)C(=O)c2ccc(NS(=O)(=O)c3ccccc3F)cc2OC[C@H](C)NC[C@H]1C	.	.	.	-	.
COc1ccccc1-c1cnc2c(c1)C(=O)N([C@@H](C)CO)C[C@H](C)[C@H](CN(C)C(C)=O)O2	.	.	.	-	.
COc1cc(C2Nc3cccc4cccc(c34)N2)ccc1O	-	52	-	-	-
SMILES	Neddylation inh	dFosB activator	Vif imaging	GSIS activator	A1 inh
COc1ccc(C)cc1NCc1cc(=O)oc2cc(-c3ccccc3)c(O)cc12	-	-	-	107	-
O=[N+]([O-])c1ccccc1S(=O)(=O)Nc1ccc(-c2ccc(N3CCOCC3)nn2)cc1	-	-	-	71	-
CCOC(=O)C1CCN(C(=O)c2cc3c(=O)n4cccc(C)c4nc3s2)CC1	.	-	-	-	-
O=[N+]([O-])c1ccc(/C=N/Nc2ccnc3cc(Cl)ccc23)o1	-	-	-	-	-
O=c1c2ccccc2nnn1CSc1nnc(Nc2ccccc2)s1	-	-	51	.	-
CC1CCN(S(=O)(=O)c2ccc(NC(=O)c3ccccc3F)cc2)CC1	-	-	-	-	-
Cc1ccccc1Cn1nc(C)c(NC(=O)c2cc(-c3ccco3)on2)c1C	-	-	-	-	-
Cc1cc(C)cc(C(=O)NC(=S)Nc2ccc(-c3cc4ccccc4oc3=O)cc2)c1	-	-	-	42	-
CCOc1ccc(CNC(=S)N/N=C/c2ccc(OC)c(OC)c2)cc1	-	-	-	-	-
COc1ccc(NC(=O)Nc2ccc3c(c2)C(=O)N([C@H](C)CO)C[C@H](C)[C@@H](CN(C)S(=O)(=O)c2ccc(C)cc2)O3)cc1	.	.	.	-	.
OC(CNCCc1ccc(C(F)(F)F)cc1)COC(c1ccccc1)c1ccccc1 (stereo unspecified)	-	-	-	365	-
Cc1cccc(-n2c(C)c(C)c3c(N)ncnc32)c1	-	-	-	49	-
Cc1cc(NC(=O)COC(=O)c2ccccc2Cl)no1	-	-	-	-	-
O=C(NC[C@H]1[C@H](c2ccccc2)[C@H](CO)N1Cc1ccccn1)C1CCCC1	.	.	.	-	.
C=CCNc1ncnc2c1ncn2[C@H]1CN(Cc2cc(OC)c(OC)c(OC)c2)C[C@@H](CO)O1	-	.	-	42	.
C[C@H](CO)N1C[C@H](C)[C@H](CN(C)C(=O)Cc2ccccc2)OCCCC[C@H](C)Oc2ccc(NC(=O)Nc3ccc(C(F)(F)F)cc3)cc2C1=O	.	.	.	-	.
O=C(Nc1ccc(Cl)cc1)NC1CCCCC1	-	-	-	.	-
CN(C)CCCNC(=O)C[C@H]1CC[C@@H]2[C@H](COc3ccc(NC(=O)c4cccc(F)c4)cc3C(=O)N2C)O1	.	.	.	-	.
COc1ccccc1CNC(=O)C[C@H]1CC[C@H]2[C@@H](COC[C@H](O)CN2C(=O)Nc2ccc(F)cc2)O1	.	.	.	-	.
COC(=O)C1=C(C)N(Cc2ccccc2)C(=NCc2cccc(C(F)(F)F)c2)N[C@H]1c1cccc(C(F)(F)F)c1	-	-	-	.	-
CN(C)CCNc1ccc(-c2nn(C)c(=O)c3ccccc23)cc1[N+](=O)[O-]	-	-	-	-	-
COC(=O)C1=C(C)N(Cc2cccc(C(F)(F)F)c2)C(=NCC2CC2)NC1c1cccc(C(F)(F)F)c1 (stereo unspecified)	.	.	.	420	.
c1cc2c3c(cccc3c1)NC1(CCCCC1)N2	-	40	-	-	-
CCc1ccc(NC(=O)Cn2ncc3c4ccccc4n(C)c3c2=O)cc1	-	-	-	-	-

Screening data deposited in PubChem by several laboratories.
